Laboratory results reported in PubChem BioAssay (Tox21).
Records with an inconclusive call do not appear. A call without a number means that no potency is given here. A number with no mark means an inactive call. Active and inactive are the calls of the source. Calls come from the whole dose curve; as a rule, active = well fitted cell-killing curve with a large enough effect in the repeat runs; inconclusive = weak or mixed curves, or effect the other way; inactive = flat fitted curve, though single readings scatter.

Assay: qHTS assay to identify small molecule agonists of the constitutive androstane receptor (CAR) signaling pathway - cell viability counter screen (AID 1224836); note: nearly all actives have a fitted effect of over 45% in size
Details: HepG2-CYP2B6-hCAR viability, CellTiter-Fluor, 23 h, PK11195 added to every well; series mostly up to 92.4 µM
Text: U.S. Tox21 Program National Center for Advancing Translational Sciences [NCATS] NIH Chemical Genomics Center [NCGC] U.S. Environmental Protection Agency [EPA] National Institutes of Environmental Health Sciences [NIEHS] National Toxicology Program [NTP] U.S. Food and Drug Administration [FDA] Tox21 Assay Overview: The constitutive androstane receptor (CAR) is a nuclear receptor which regulates multiple drug metabolizing enzymes (DMEs) and transporters. Activating CAR will generally increase the transcription and subsequent translation of CYP2B6 and CYP3A4. These two DMEs represent about 50% of the drug metabolizing potential in the body. […] Recently, there have also been studies performed indicating CARs role in energy metabolism and cancer therapy. Therefore, inducing CARs activity could have a potential effect on diabetes and cancer. Identifying environmental toxins and compounds which modulate CAR, through the use of the Tox21 10K compound collection, will be an important step in determining the toxicity and potential therapeutic effects these factors will have on the human body. To differentiate true CAR agonists from cytotoxic substances, the assay is multiplexed with a cell viability assay.
Tox21 Assay Protocol Summary: A double-stable (hCAR and CYP2B6-2.2kb) transfected cell line, derived from human hepatoma (HepG2) cells, was utilized for the duration of the quantitative high-throughput screens. The HepG2-CYP2B6-hCAR cells were dispensed at 2500 cells/4 uL/well in 1536-well white solid bottom plates using a Multidrop Combi. After the assay plates were incubated at 37 C/5% CO2 for 4 hrs, 23 nL of compounds at 15 concentrations (from 5-48 columns) or positive control (from 1 to 4 columns) were transferred to the assay plates using a Pintool station. One uL of PK11195 (final concentration = 0.75 uM) was added, using a Flying Reagent Dispenser, inside each well. After a 23 hr incubation period at 37 C/5% CO2, 1 uL of CellTiter-Fluor reagent was added into each well of the assay plates using a Flying Reagent Dispenser. The fluorescence intensity in the plates was then measured using a ViewLux plate reader.

Row | Compound | Potency | viability change, negative = cytotoxic
1 | C#CC(C)(C)O | inactive | –
2 | O=c1[nH]c2ccccc2o1 | inactive | –
3 | O=CCCl | inactive | –
4 | C=C(Cl)CCl | inactive | –
5 | CC(C)(N)Cc1ccc(Cl)cc1 | inactive | –
6 | Cc1ccc(S(=O)(=O)N[C@@H](CCCCN)C(=O)CCl)cc1 | inactive | –
7 | CCCOC(=O)Cc1ccc(OCC(=O)N(CC)CC)c(OC)c1 | inactive | –
8 | COP(=O)(OC)O/C(C)=C/C(=O)N(C)C | inactive | –
9 | CCCOC(=O)c1cncn1C(C)c1ccccc1 (stereo not given) | inactive | –
10 | O=P(O)(O)c1ccccc1 | inactive | –
11 | CCC(C)C(C)(COC(N)=O)COC(N)=O (stereo not given) | inactive | –
12 | CC(C)(C)C(=O)C(Cl)Cl | inactive | –
13 | CC1=C2[C@H]3OC(=O)[C@@H](C)[C@@H]3CC[C@@]2(C)C=CC1=O | inactive | –
14 | CCCCCCCCBr | inactive | –
15 | CC(C)N(Cc1ccccc1)C(=O)C(C)(C)C | inactive | –
16 | C=C1C[C@@H]2[C@H](CC[C@]3(C)C(=O)CC[C@@H]23)[C@@]2(C)C=CC(=O)C=C12 | inactive | –
17 | N#CC(Br)(Br)C(N)=O | inactive | –
18 | O=C(Cl)c1ccccc1 | inactive | –
19 | COc1ccccc1OC | inactive | –
20 | O=C(O)C(F)(F)C(F)(F)C(F)(F)C(F)(F)C(F)(F)C(F)(F)F | inactive | –

Row | Compound | Potency | viability change, negative = cytotoxic
21 | NC(=O)OCCCc1ccccc1 | inactive | –
22 | COc1cccc([C@@]2(O)CCCC[C@@H]2CN(C)C)c1 | inactive | –
23 | COC[C@@H](NC(C)=O)C(=O)NCc1ccccc1 | inactive | –
24 | CC(C)c1ccc(O)cc1 | inactive | –
25 | C=CC(=O)OCCN(C)C | inactive | –
26 | OP(O)c1ccccc1 | inactive | –
27 | N[C@@H]1C[C@H]1c1ccccc1 | inactive | –
28 | O=C(O)C(Cl)Br (stereo not given) | inactive | –
29 | CC(C)[N+](C)(CCC(C(N)=O)(c1ccccc1)c1ccccc1)C(C)C | inactive | –
30 | CCc1ccc(C2CCNCC2)cc1 | inactive | –
31 | CN(CCO)CCO | inactive | –
32 | CN=CNc1ccc(C)cc1C | inactive | –
33 | CC(C)NCC(O)c1ccc([N+](=O)[O-])cc1 (stereo not given) | inactive | –
34 | CC(=O)OCC1=C(C(=O)O)N2C(=O)[C@@H](N)[C@H]2SC1 | – | 12.6% [at 19 µM]
35 | ClCOCCl | inactive | –
36 | CC1N=C(N)OC1c1ccccc1 (stereo not given) | inactive | –
37 | Cc1ccc(-c2nc3ccc(C)cn3c2CC(=O)N(C)C)cc1 | inactive | –
38 | CCCCCCC(=O)CCCCCC/C=C/C[C@@H](O)[C@H](O)[C@@](N)(CO)C(=O)O | – | 6.33% [at 19 µM]
39 | CCC(CC)(CNC(=O)CCCO)c1cccc(OC)c1 | inactive | –
40 | CCC(=O)OC1(c2ccccc2)CCN(C)CC1 | inactive | –
